Screens deposited in PubChem BioAssay by National Center for Advancing Translational Sciences (NCATS).
N370S GC – qHTS Assay for Inhibitors and Activators of N370S glucocerebrosidase as a Potential Chaperone Treatment of Gaucher Disease; Lysosomal acid glucosylceramidase (Homo sapiens), P04062; N370S GC spleen homogenate, 4MU-glucoside fluorescence; Potency, µM (top dose mostly 59.4 µM), for the others: at the top dose activity change, negative = inhibition, most hits filed as inhibitors; 0.092% of 330,000 active; AID 2101, 2009;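 further: potency means the concentration at half of the fitted maximal effect; 0% = full enzyme activity and -100% = no enzyme basal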
GAA glycogen mod – qHTS Assay for Inhibitors and Activators of Human alpha-Glucosidase Cleavage of Glycogen | 0.38% of 300,000 active | Potency, µM (highest dose often 76.4 µM), for inactives: at the top dose activity change, negative = inhibition, hits mostly inhibitors | recombinant GAA, glycogen substrate, Amplex Red glucose oxidase fluorescence | Lysosomal alpha-glucosidase (Homo sapiens), P10253;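 further: potency means the concentration at half of the fitted maximal effect; 0% = full enzyme reaction and -100% = no-enzyme basal signal; the screen sought inhibitors and activators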
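Recombinant human enzyme (4 nM); glycogen substrate; 37 C, 40 min, pH 5.0. Readout: coupled glucose oxidase/Amplex Red fluorescence.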
aGlu spleen mod – qHTS Assay for Inhibitors and Activators of Human alpha-Glucosidase From Spleen Homogenate; Lysosomal alpha-glucosidase (Homo sapiens), P10253; human spleen homogenate, 4-MU-alpha-glucoside fluorescence; Potency, µM (top dose mostly 79.9 µM), for inactives: at the highest dose activity change, negative = inhibition, hits mostly inhibitors; 0.006% of 240,000 active;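 further: potency means the concentration at half of the fitted maximal effect; 0% = enzyme with vehicle and -100% = no enzyme basal signal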
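Enzyme source: human spleen homogenate, 1 ug/well. Buffer 50 mM citric acid/K phosphate pH 5.0, 0.01% Tween-20. 4-MU-alpha-glucoside 1 mM; 37 C x 40 min; NaOH/glycine stop; fluorescence.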
GAA inh – qHTS Assay for Inhibitors of Human alpha-Glucosidase as a Potential Chaperone Treatment of Pompe Disease; AID 1466, 2008; 0.005% of 200,000 active; purified human GAA, 4-MU-alpha-glucoside fluorescence; Potency, µM (series often up to 76.9 µM), for inactives: at the highest dose activity change, negative = inhibition, hits mostly inhibitors;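 further: potency means the concentration at half of the fitted maximal effect; plate controls were uninhibited enzyme wells for no effect and no-enzyme background for full effect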
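Endpoint fluorogenic read: 20 min room-temperature reaction of 4 nM human alpha-glucosidase with 400 uM 4-methylumbelliferyl-alpha-D-pyranoside, pH 5.0, quenched with 1M NaOH/1M glycine pH 10. AC50 from Hill modeling.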
GLA inh pH 4.5 – qHTS Assay for Inhibitors of Human alpha-Galactosidase at pH 4.5. 230,000 tested, under 10 active. Alpha-galactosidase A (Homo sapiens), P06280. AID 1467, 2008. activity change, negative = inhibition, % at 105 µM. purified enzyme, 4-MU-alpha-Gal fluorescence, pH 4.5;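 further: 0% = full activity with enzyme and -100% = basal without enzyme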
aGal spleen mod – qHTS Assay for Inhibitors and Activators of Human alpha-Galactosidase From Spleen Homogenate | human spleen homogenate, 4MU-alpha-Gal fluorescence, 40 min | Potency, µM (top dose mostly 80 µM), without a hit: at the highest dose activity change, negative = inhibition, hits mostly inhibitors | 0.008% of 240,000 active | AID 2107, 2009;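 further: potency means the concentration at half of the fitted maximal effect; 0% = enzyme with vehicle and -100% = no enzyme basal signal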
Target sequence (P06280 32-429 limits assumed): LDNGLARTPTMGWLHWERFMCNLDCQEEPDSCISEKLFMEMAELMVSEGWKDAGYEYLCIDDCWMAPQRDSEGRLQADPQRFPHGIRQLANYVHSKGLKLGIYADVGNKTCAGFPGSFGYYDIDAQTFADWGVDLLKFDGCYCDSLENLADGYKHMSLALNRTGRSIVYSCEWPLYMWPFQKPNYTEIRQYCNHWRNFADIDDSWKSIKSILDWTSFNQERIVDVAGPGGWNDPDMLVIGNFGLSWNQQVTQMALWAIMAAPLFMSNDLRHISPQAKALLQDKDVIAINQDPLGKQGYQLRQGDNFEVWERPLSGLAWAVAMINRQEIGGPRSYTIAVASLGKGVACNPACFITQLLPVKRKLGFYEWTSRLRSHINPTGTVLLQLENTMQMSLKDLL
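Fluorogenic readout (Ex 365/Em 440 nm) of 4-methylumbelliferone released from 1 mM 4-MU-alpha-galactoside by spleen homogenate, 40 min at 37C, pH 5.0. Data normalized to no-enzyme and enzyme controls; Hill-equation AC50 from compound titrations.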
Active calls of the source: *; ? = inconclusive; . = not tested or not shown; [ ] = remark or other dose. A selection: hits, their analogues and other compounds. The true share with any hit is near 0.41%. The call rests on the fitted dose curve; in most records, active means well fitted curve in the direction sought with a large enough effect; inconclusive means small, poorly fitted or top-dose-only effect, or another doubt; inactive means no such curve, though single readings can be large; an effect the other way counts as inactive or inconclusive.

SMILES	N370S GC	GAA glycogen mod	aGlu spleen mod	GAA inh	GLA inh pH 4.5	aGal spleen mod
Nc1nc(N2CCN(c3ccc(Cl)cc3)CC2)n[nH]1	-7%	?	-14%	10%	-15	1%
Cc1[nH]n(C(C)(C)C)c(=O)c1Sc1ccccc1	4%	16µM*	-1%	1%	9	4%
Cc1ccc(CNc2ccc(N3CCOCC3)cc2)s1	-6%	28µM*	-3%	-3%	5	0%
Cc1ccc(Nc2c(N)c(=O)oc3ccccc23)cc1	-11%	20µM*	0%	-14%	-10	-7%
CCOc1ccc(N(CC(=O)Nc2c(C)cccc2C)S(=O)(=O)c2c(C)[nH]c(=O)[nH]c2=O)cc1	4.5µM*	-2%	0%	.	-11	-1%
CCC(=O)Nc1sc2c(c1C(=O)Nc1ccc(Br)cc1)CCCCC2	.	-2%[76.3 µM]	.	.	.	.
Cc1ccccc1OCC(=O)Nc1ccc2nc(SCC(=O)N3CCCC3)sc2c1	.	-5%[76.3 µM]	.	.	.	.
Cc1ccc2nc(-c3ccc(C)o3)c(Nc3ccc4c(c3)OCCO4)n2c1	.	6.3µM*	.	.	.	.
O=C(C1=C[C@@H](c2ccc(Br)cc2)C[C@@H](OCc2ccc(CO)cc2)O1)N1CCN(Cc2ccccc2)CC1	14µM*	4%	4%	.	-2	2%
c1cc(-c2cnn3cc(-c4ccc(OCCN5CCCCC5)cc4)cnc23)ccn1	-13%	.	6%	.	.	-13%
O=C1CC(Nc2ccccc2)C(=O)N1c1ccc(N2CCOCC2)cc1 (configuration not stated)	-24%	6%	-5%	-8%	8	9%
Oc1ccc(NC(=S)Nc2ccc(O)cc2)cc1	?	3.1µM*	4%	-5%	7	10%
CC(=O)Cc1cc(O)c2ccccc2c1OC(=O)c1ccccc1	-28%	8.9µM*	-8%	?	-18	7%
C=CCc1ccc(O)c(-c2ccc(O)c(CC=C)c2)c1	-10%	35µM*	-11%	.	-3	-20%
[O-]/[N+](=N\O)c1ccccc1	-2%	.	-1%	.	.	16%
CSc1ccc(-c2nc3cnccn3c2Nc2ccc3c(c2)OCO3)cc1	-1%	22µM*	-4%	-28%	-26	-4%
CC1(C)C(c2cccs2)=[N+]([O-])C2(CCCCC/C2=N\NC(N)=S)N1O (configuration not stated)	4%	18µM*	-2%	4%	4	-1%
CN(C)c1ccc(N/C=C/C(=O)c2ccco2)cc1	4%[12.8 µM]	13µM*	2%	5%	-5	1%
COc1cccc(N2C(=O)CC(N3CCc4ccccc43)C2=O)c1 (configuration not stated)	10%	40µM*	-6%	-1%	1	11%
CCCn1c(-c2ccc(F)cc2)nc2c(NC3CCN(Cc4ccccc4)CC3)nc(C)nc21	-18%	.	-1%	.	-17	-6%
Cc1cc(C)cc(N2C(N)=NC(N)=NC2c2cccc(Cl)c2)c1 (configuration not stated)	-25%	-13%	.	.	.	.
CN=c1scc(-c2cccs2)n1/N=C/c1ccc(O)c(O)c1O	-8%	?	3%	?	-8	-6%
CCOc1cc(C2C3=C(CCCC3=O)NC3=C2C(=O)CCC3)cc(Cl)c1O	-14%	35µM*	-12%	-4%	-4	-7%
CCOC(=O)c1[nH]c2cc(OC)c(OC)cc2c1N	0%	28µM*	7%	-1%	0	6%
CCN1CCN(Cc2nc3cc(NC(=O)c4ccccc4[N+](=O)[O-])ccc3n2CC)CC1	.	10%[76.3 µM]	.	.	.	.
SMILES	N370S GC	GAA glycogen mod	aGlu spleen mod	GAA inh	GLA inh pH 4.5	aGal spleen mod
NC(=O)Cc1c[nH]c2cccc(O)c12	9%	10µM*	4%	1%	7	-2%
COC(=O)C1=C(C)N(Cc2ccc(C)cc2)C(=O)/C1=C\c1ccc(O)c(OC)c1	-27%	28µM*	-5%	-9%	0	-3%
CC[C@H](C)[C@H](NC(=O)[C@H](CCC(=O)O)NC(=O)[C@H](CO)NC(=O)[C@@H](NC(=O)[C@@H](N)CO)C(C)C)C(=O)N[C@@H](CCC(N)=O)C(=O)N[C@@H](CC(C)C)C(=O)N[C@@H](CCSC)C(=O)N[C@@H](Cc1cnc[nH]1)C(=O)N[C@@H](CC(N)=O)C(=O)N[C@@H](CC(C)C)C(=O)NCC(=O)N[C@@H](CCCCN)C(=O)N[C@@H](Cc1cnc[nH]1)C(=O)N[C@@H](CC(C)C)C(=O)N[C@@H](CC(N)=O)C(=O)N[C@@H](CO)C(=O)N[C@@H](CCSC)C(=O)N[C@@H](CCC(=O)O)C(=O)N[C@@H](CCCNC(=N)N)C(=O)N[C@H](C(=O)N[C@@H](CCC(=O)O)C(=O)N[C@@H](Cc1c[nH]c2ccccc12)C(=O)N[C@@H](CC(C)C)C(=O)N[C@@H](CCCNC(=N)N)C(=O)N[C@@H](CCCCN)C(=O)N[C@@H](CCCCN)C(=O)N[C@@H](CC(C)C)C(=O)N[C@@H](CCC(N)=O)C(=O)N[C@@H](CC(=O)O)C(=O)N[C@H](C(=O)N[C@@H](Cc1cnc[nH]1)C(=O)N[C@@H](CC(N)=O)C(=O)N[C@@H](Cc1ccccc1)C(=O)N[C@H](C(=O)N[C@@H](C)C(=O)N[C@@H](CC(C)C)C(=O)NCC(=O)O)C(C)C)C(C)C)C(C)C	0%	.	5%	.	.	14%
COC(=O)C1=C(C(=O)OC)[C@@H]2N(Cc3ccccc3)c3ccccc3[C@@]23C[C@@H](C(=O)OC)N(S(=O)(=O)c2c(C)noc2C)C3=N1	-1%[12.8 µM]	.	-1%[17.4 µM]	.	8	-8%[17.5 µM]
Cc1ccc(C(=O)NC(=S)NNC(=O)CC#N)cc1	-2%	11µM*	7%	?	0	6%
C=C1CCN(C(CC(C)C)C(=O)NCc2ccc(Cl)c(Cl)c2)S(=O)(=O)c2ccccc21 (configuration not stated)	-2%	.	-12%	.	.	19%
COc1cc(C2NC(=O)NC(C)=C2C(=O)OCc2ccc(C)cc2)cc(OC)c1OC (configuration not stated)	-15%	6%[76.3 µM]	.	.	.	.
COc1ccc(S(=O)(=O)N2CCN(Cc3cccc(OC)c3)CC2)cc1	-12%	5%[76.3 µM]	.	.	.	.
O=C(c1ccc2c(c1)N(Cc1ccccc1F)C(=O)c1ccccc1S2)N1CCOCC1	-2%	-4%	4%	.	3	-1%
COc1ccc(OC)c(/C=N/Nc2nncn2/N=C/c2cc(OC)ccc2OC)c1	3%	-9%	-5%	1%	-13	5%
Nc1ccc(NC(=S)Nc2ccccc2)cc1	0%	0%	-1%	-4%	-1	-3%
CCc1ccc(NC(=O)N(CCN2CCOCC2)Cc2ccc3c(c2)CCCN3CC)cc1	-8%	11µM*	-2%	-2%	-3	4%
CCOC(=O)N1CCN(c2ccc(Cl)cc2)CC1	1%	-2%	2%	0%	-7	5%
COCCNc1ncnc2ccc(-c3ccc(C(=O)N(C)C)cc3)cc12	22%	.	2%	.	.	-5%
COc1ccc(-c2nc3cnc(N4CCNCC4)nc3n(C3CC3)c2=O)cc1	-6%	.	3%	.	.	8%
CCCC(=O)NC(=S)Nc1cccc2c(O)cccc12	-8%	8.9µM*	8%	-4%	5	2%
COc1ccc(CCN2C(=O)CC(Nc3ccc(N4CCOCC4)cc3)C2=O)cc1OC (configuration not stated)	-9%	16µM*	-5%	-1%	8	0%
